Source: PubChem BioAssay (EPA / NIEHS)
Records with an inconclusive call do not appear. Activity calls are given as the source filed them. The calls were made as follows, unless noted: active = hit-call score of the fitted dose curve at least 0.9, where 1 is the maximum; inconclusive = response in the unintended direction; inactive = score below 0.9.

Key:
[1] = CCTE_Mundy_HCI_iCellGluta_NOG_NeuriteLength: CCTE's Neurite Outgrowth Assay in iCellGluta cells for Neurite Length, Mundy Lab (AID 2284318)
Procedure, shortened: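 Automated high-content imaging of betaIII-tubulin (Alexa Fluor-488) and Hoechst-stained cells gave neurite length, normalized to the DMSO baseline.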

[2] = test system: Brachyury (BRA) Protein Expression, Deisenroth Lab, TBXT (gene 6862); experiment: CCTE_Deisenroth_DEVTOX-GLR_legacy_Bra: (Legacy) CCTE's DevTox GLR-Endo Assay Evaluation of Brachyury (BRA) Protein Expression, Deisenroth Lab (AID 2284329; active = hit-call score of the fitted dose curve at least 0.9, where 1 is the maximum; inactive = score below 0.9)
Procedure, shortened: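 RUES2-GLR human pluripotent cells differentiated 48 h with two 24-h-interval chemical exposures (1 nM - 200 uM, 10 points); fixed, nuclear-stained, imaged. Bra+ cell percentage (intensity 5x BMAD above pluripotent control median) fitted relative to 0.2% DMSO.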

[3] = CCTE_Deisenroth_DEVTOX-GLR_legacy_CellCount: (Legacy) Viability Assessment in CCTE's DevTox GLR-Endo Assay, Deisenroth Lab (AID 2284331; active = hit-call score of the fitted dose curve at least 0.9, where 1 is the maximum; inactive = score below 0.9); conditions: actives raise or lower the signal
Procedure, shortened: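 Human pluripotent RUES2-GLR cells differentiated 48 h with two 24-h-interval exposures, 10-point 1 nM–200 uM series, 0.2% DMSO. Fixed nuclei counted by high-content imaging (5 fields/well); bidirectional fit vs DMSO, n≥4.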

[4] = IUF_NPC1_cytotoxicity_72hr: Cytotoxicity Assessment at 72 hours in the Leibniz Research Institute for Environmental Medicine (IUF) Neural Progenitor Cell Proliferation Assay (NPC1) (AID 2284332);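 also: rising LDH signal means more cytotoxicity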
Procedure, shortened: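 Single human fetal cortex neural progenitor spheres (GW 16-19, 0.25-0.35 mm) in EGF/FGF proliferation medium were exposed to compound for 72 h at 37C without renewal. Medium LDH release was read as resorufin fluorescence and fitted as gain-of-signal.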

[5] = test system: SRY-box transcription factor 17 (SOX17) Protein Expression, Deisenroth Lab, SOX17 (gene 64321); experiment: CCTE_Deisenroth_DEVTOX-GLR_legacy_Sox17: (Legacy) CCTE's DevTox GLR-Endo Assay Evaluation of SRY-box transcription factor 17 (SOX17) Protein Expression, Deisenroth Lab (AID 2284341; active = hit-call score of the fitted dose curve at least 0.9, where 1 is the maximum; inactive = score below 0.9); conditions: actives raise or lower the signal
Procedure, shortened: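 RUES2-GLR human pluripotent cells differentiated toward endoderm for 48 h, dosed twice at 24 h intervals (1 nM–200 uM, 10 points). Imaging gives % SOX17+ cells (intensity >5x BMAD above pluripotent control median); bidirectional fit versus 0.2% DMSO.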

[6] = CCTE_Mundy_HCI_iCellGluta_NOG_NeuriteCount: CCTE's Neurite Outgrowth Assay in iCellGluta cells for Neurite Count, Mundy Lab (AID 2284342);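 also: chemical exposure about 48 hours starting 2 hours after plating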
SERPINA7 (gene 6906) = experiment: CCTE_GLTED_hTBG: CCTE's human Thyroxine-binding Globulin (TBG) Inhibition Assay, Great Lakes Toxicology and Ecology Division (GLTED) Lab (AID 2284343);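 also: active chemicals lower fluorescence versus DMSO baseline by displacing probe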
Procedure, shortened: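 Cell-free binding assay in which human TBG is incubated with test chemical for 2 hours and displacement of the fluorescent probe ANSA is read at 380 nm excitation/475 nm emission. Activity is fitted against DMSO as the negative control.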

[7] = test system: SRY-box transcription factor 2 (SOX2) Protein Expression, Deisenroth Lab, SOX2 (gene 6657); experiment: CCTE_Deisenroth_DEVTOX-GLR_legacy_Sox2: (Legacy) CCTE's DevTox GLR-Endo Assay Evaluation of SRY-box transcription factor 2 (SOX2) Protein Expression, Deisenroth Lab (AID 2284346; active = hit-call score of the fitted dose curve at least 0.9, where 1 is the maximum; inactive = score below 0.9)
Procedure, shortened: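 RUES2-GLR human pluripotent cells seeded 24 h, then differentiated 48 h in defined media with two chemical doses 24 h apart (10-point, 1 nM–200 uM). Fixed, nuclear-stained, imaged; % Sox2+ cells (>5x BMAD over endoderm control median), DMSO-subtracted, fitted upward.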

[8] = test system: SRY-box transcription factor 17 (SOX17) Protein Expression, Deisenroth Lab, SOX17 (gene 64321); experiment: CCTE_Deisenroth_DEVTOX-GLR_Endo_SOX17: CCTE's DevTox GLR-Endo Assay Evaluation of SRY-box transcription factor 17 (SOX17) Protein Expression, Deisenroth Lab (AID 2284413; active = hit-call score of the fitted dose curve at least 0.9, where 1 is the maximum; inactive = score below 0.9)
Procedure, shortened: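 Endpoint: % change in SOX17+ fraction (SOX17+ cells / cell count) vs 0.2% DMSO solvent control. RUES2-GLR reporter cells, 48 h endoderm differentiation, two doses at 24 h intervals, high-content fluorescence imaging, 5 fields/well.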

[9] = VALA_TUBHUV_Antagonist_TubuleLength: VALA Sciences human Umbilical Vein Endothelial Tubule Formation (TUBHUV) Antagonism Assay (AID 2284325)
Procedure, shortened: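 HUVEC–HDF co-culture (1:3) pre-grown 3 days with 10 ng/ml VEGF, then 3 days with compound plus VEGF. Fixed, nuclear and CD31 stained; total tubule length by imaging versus 0.1% DMSO; suramin 100 uM positive control.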

[10] = VALA_TUBHUV_Agonist_TubuleLength: VALA Sciences human Umbilical Vein Endothelial Tubule Formation (TUBHUV) Agonism Assay (AID 2284337)
Procedure, shortened: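 HUVEC co-cultured with fibroblasts (1:3) 3 days in 10 ng/ml VEGF, then 3 days with compound plus VEGF; 0.1 % DMSO neutral control. Fixed, nuclear and CD31 stained; tubule length by fluorescence imaging.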

[11] = VALA_TUBIPS_Agonist_CellCount: Viability Assessment in the VALA Sciences human iPS-derived Endothelial Tubule Formation (TUBIPS) Agonism Assay (AID 2284338)
[12] = CCTE_Deisenroth_5AR_NBTE_donor: CCTE's 5alpha-reductase NanoBRET Target Engagement Assay […], Deisenroth Lab (AID 2284319; active = hit-call score of the fitted dose curve at least 0.9, where 1 is the maximum; inactive = score below 0.9); conditions: actives raise or lower the signal
Procedure, shortened: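 HEK293T cells transiently expressing SRD5A2-NanoLuc, exposed 5 h to chemicals (8 points, 10 nM - 29.9 uM), with testosterone tracer for the final 2 h. Donor luminescence at 460 nm read after Nano-Glo substrate plus extracellular NanoLuc inhibitor; bidirectional fit versus DMSO.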

[13] = CCTE_Deisenroth_5AR_NBTE_acceptor: CCTE's 5alpha-reductase NanoBRET Target Engagement Assay - Autofluorescence Screen, Deisenroth Lab (AID 2284321; active = hit-call score of the fitted dose curve at least 0.9, where 1 is the maximum; inactive = score below 0.9;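 also: compound fluorescence in the acceptor channel under 460 nm excitation flags autofluorescence artifacts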); conditions: actives raise or lower the signal
Procedure, shortened: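 Using three independent plate-reader runs, nominal 100 uM chemicals were checked for intrinsic fluorescence (ex 460 nm). DMSO defined the baseline for bidirectional fitting.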

SRD5A2 (gene 6716) = experiment: CCTE_Deisenroth_5AR_NBTE_ratio: CCTE's 5alpha-reductase NanoBRET Target Engagement Assay - Ratio, Deisenroth Lab (AID 2284322; active = hit-call score of the fitted dose curve at least 0.9, where 1 is the maximum; inactive = score below 0.9); conditions: actives raise or lower the signal
Procedure, shortened: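 Reverse-transfect HEK293T with pNLF1-C-SRD5A2, express 20 h. Pre-incubate cells with chemical 3 h (8-point series, 10 nM - 29.9 uM, duplicate). Add testosterone tracer, 2 h more. Add substrate/inhibitor, read donor and acceptor emission.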

[14] = TAMU_PeakParms_SingleDonor1434_Asystole: Texas A&M University (TAMU) 1.5-hr Human Induced Pluripotent Stem Cell (iPSC)-derived Cardiomyocytes Calcium (Ca+2) Flux Assay for Cardiotoxicity: Asystole (quiescence of beating) (AID 2284328)
Procedure, shortened: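 Human iPSC-derived cardiomyocytes (donor 1434) were exposed to 0.2, 1, 10 and 100 uM compound in 0.5% DMSO for 90 min at 37C. Ca2+-dye fluorescence gave average peak frequency; POD is EC95, a 95% beat-rate drop versus DMSO.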

[15] = CCTE_Mundy_HCI_iCellGluta_NOG_NeuronCount: CCTE's Neurite Outgrowth Assay in iCellGluta cells for Neuron Count, Mundy Lab (AID 2284340);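 also: cells fixed about 48 h after compound addition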
Procedure, shortened: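 Neuron count read by automated high-content imaging of Hoechst 33342 and betaIII-tubulin/Alexa Fluor-488 labelling in human iPSC glutamatergic neurons. Activity fitted relative to DMSO.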

[16] = VALA_TUBIPS_Antagonist_CellCount: Viability Assessment in the VALA Sciences human iPS-derived Endothelial Tubule Formation (TUBIPS) Antagonism Assay (AID 2284335)
[17] = VALA_MIGHUV1_ScratchOnly_WoundArea: VALA Sciences human Umbilical Vein Endothelial Cell Migration (MIGHUV) Assay, Area of Scratch Wound Inhibited Recovery (AID 2284336)
Procedure, shortened: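 HUVEC monolayers (9000 cells/well) were scratched after 24 h, dosed within 30 min (six concentrations, triplicate, 0.1% DMSO), allowed 24 h recovery, then fixed. Hoechst-stained nuclei in the wound imaged; cytochalasin D as reference.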

[18] = VALA_MIGHUV1_ScratchOnly_CellCount: Viability Assessment in the VALA Sciences human Umbilical Vein Endothelial Cell Migration (MIGHUV) Assay, Scratch Wound Inhibited Recovery (AID 2284327)
Procedure, shortened: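 HUVEC scratched after 24 h culture, chemical added within 30 min at 6 concentrations in triplicate (0.1% DMSO vehicle). After 24 h recovery, fixed cells were counted by Hoechst nuclear imaging in the wound area.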

CC(=O)CC(c1ccccc1)c1c(O)c2ccccc2oc1=O (stereo unspecified)
outcome [1]: inactive | outcome [2]: inactive | outcome [3]: inactive | outcome [4]: inactive | outcome [5]: inactive | outcome [6]: inactive | AC50 (SERPINA7 (gene 6906)): 37.9 µM (active) | outcome [7]: inactive | AC50 [8]: 100 µM (active)

O=C1NC(=O)C(c2ccccc2)(c2ccccc2)N1
outcome [3]: inactive | outcome [4]: inactive | outcome [5]: inactive | AC50 (SERPINA7 (gene 6906)): 17.4 µM (active) | outcome [7]: inactive | outcome [8]: inactive

CCCCC(CC)COP(=O)(OCC(CC)CCCC)OCC(CC)CCCC (stereo unspecified)
AC50 [9]: 10 µM (active) | outcome [10]: inactive | AC50 [11]: 0.00227 µM (active)

CCCCC(CC)COC(=O)CCCCCCCC(=O)OCC(CC)CCCC (stereo unspecified)
outcome [12]: inactive | outcome [13]: inactive | outcome (SRD5A2 (gene 6716)): inactive

Cc1cc(Cc2ccc(N)c(C)c2)ccc1N
AC50 (SERPINA7 (gene 6906)): 24 µM (active)

O=Cc1ccccc1C=O
AC50 (SERPINA7 (gene 6906)): 8.72 µM (active)

O=C(O)CC(O)(CC(=O)O)C(=O)O
outcome [14]: inactive

S=c1[nH]c2ccccc2s1
AC50 (SERPINA7 (gene 6906)): 36.4 µM (active)

CCCCc1nc2cccnc2n1Cc1ccc(-c2ccccc2-c2nnn[nH]2)cc1
AC50 (SERPINA7 (gene 6906)): 33.7 µM (active)

OCC(O)CO
outcome [1]: inactive | outcome [4]: inactive | outcome [15]: inactive | outcome [6]: inactive

Nc1nc(Cl)nc2c1ncn2[C@H]1C[C@H](O)[C@@H](CO)O1
AC50 [9]: 0.703 µM (active) | AC50 [16]: 0.956 µM (active) | AC50 [17]: 23.2 µM (active) | AC50 [10]: 15.2 µM (active) | AC50 [11]: 0.23 µM (active)

O=C(O)c1cccnc1
outcome [2]: inactive | outcome [3]: inactive | outcome [5]: inactive | outcome [7]: inactive | outcome [8]: inactive

CCCCCCC(C=O)=Cc1ccccc1
AC50 (SERPINA7 (gene 6906)): 21.5 µM (active)

O=C(Oc1ccccc1)c1cccc(C(=O)Oc2ccccc2)c1
AC50 (SERPINA7 (gene 6906)): 9.91 µM (active)

Cc1ccc(-c2cc(C(F)(F)F)nn2-c2ccc(S(N)(=O)=O)cc2)cc1
outcome [16]: inactive | outcome [17]: inactive | outcome [11]: inactive

O=C(O)c1[nH]n(-c2ccc(S(=O)(=O)O)cc2)c(=O)c1N=Nc1ccc(S(=O)(=O)O)cc1
AC50 [12]: 35 µM (active) | outcome [13]: inactive | AC50 (SRD5A2 (gene 6716)): 57.5 µM (active) | AC50 (SERPINA7 (gene 6906)): 27.1 µM (active)

Cc1c(C)c2c(c(C)c1O)CCC(C)(COc1ccc(CC3SC(=O)NC3=O)cc1)O2 (stereo unspecified)
outcome [12]: inactive | outcome [13]: inactive | AC50 (SRD5A2 (gene 6716)): 29.7 µM (active) | AC50 (SERPINA7 (gene 6906)): 8.3 µM (active)

Cc1ccc(C(C)(C)C)c(O)c1
AC50 (SERPINA7 (gene 6906)): 26.7 µM (active)

CCc1nc(N)nc(N)c1-c1ccc(Cl)cc1
outcome [14]: inactive

Nc1nc(=S)c2[nH]cnc2[nH]1
outcome [14]: inactive

COC(=O)[C@H]1[C@H]2C[C@@H]3c4[nH]c5cc(OC)ccc5c4CCN3C[C@H]2C[C@@H](OC(=O)c2cc(OC)c(OC)c(OC)c2)[C@@H]1OC
AC50 [9]: 84.3 µM (active) | outcome [18]: inactive | outcome [14]: inactive | outcome [16]: inactive | outcome [17]: inactive | outcome [10]: inactive | outcome [11]: inactive

CCCCCCCCCCCCCCOS(=O)(=O)O
outcome [12]: inactive | outcome [13]: inactive | AC50 (SRD5A2 (gene 6716)): 26.1 µM (active) | AC50 (SERPINA7 (gene 6906)): 27.7 µM (active)

O=C1OC(c2ccc(O)cc2)(c2ccc(O)cc2)c2ccccc21
outcome [12]: inactive | outcome [13]: inactive | AC50 (SRD5A2 (gene 6716)): 50 µM (active) | AC50 [9]: 50 µM (active) | outcome [16]: inactive | AC50 [17]: 75.4 µM (active) | outcome [11]: inactive | AC50 (SERPINA7 (gene 6906)): 3.3 µM (active)

CCN(CC)CCOc1ccc(C(=C(Cl)c2ccccc2)c2ccccc2)cc1
outcome [12]: inactive | outcome [13]: inactive | outcome (SRD5A2 (gene 6716)): inactive

O=C1c2c(O)cccc2Cc2cccc(O)c21
outcome [12]: inactive | outcome [13]: inactive | AC50 (SRD5A2 (gene 6716)): 75.5 µM (active) | AC50 (SERPINA7 (gene 6906)): 41.1 µM (active)

CCC(C)N(C)C(=O)c1cc2ccccc2c(-c2ccccc2Cl)n1 (stereo unspecified)
AC50 (SERPINA7 (gene 6906)): 38.1 µM (active)

Cc1cn([C@H]2C=C[C@@H](CO)O2)c(=O)[nH]c1=O
outcome [2]: inactive | outcome [3]: inactive | outcome [5]: inactive | outcome [7]: inactive | outcome [8]: inactive

C/C=C/C=C/C(=O)O
outcome [12]: inactive | outcome [13]: inactive | outcome (SRD5A2 (gene 6716)): inactive
